We go through 30 compounds from PubChem BioAssay (NCI).

This is part of a sample that, as a whole, favours compounds with a hit. Of some 83,000 tested, about 20% had one in any assay.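 Single-dose data. Exposure time 48 hours. Values below 10 considered active.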 A number with no mark means an inactive call. Calls of active or inactive are those of the source.

This assay deals with NCI/ADR-RES ovarian. The assay can be described thus: NCI-60 one-dose screen, 48 h (100 = growth as untreated, 0 = no growth, -100 = all killed). The following applies: 10 µM unless noted.
With `CCCCC[C@H]1C/C=C2/C(=O)C=C[C@@H]2C/C=C\CCCC(=O)O1`, the growth was 10.3%. The figure for `CNC(=O)c1cc(Oc2ccc(NC(=O)Nc3ccc(Cl)c(OC(F)(F)F)c3)c(F)c2)ccn1` is 31.6%. In the case of `COc1ccc2c(c1)C(=O)/C(=C/c1cccnc1)CC2` it was 94.8%. The figure for `COc1cccc(-c2nc(SCC(=O)Nc3ccc(C(=O)/C=C/c4ccc(OC)c(OC)c4)cc3)[nH]c(=O)c2C#N)c1` is 93.6%; for `CCCn1c(=O)[nH]c(N)c([C@H]2c3ccccc3Oc3[nH]c(=O)n(CCC)c(=O)c32)c1=O` it is 94.8%; for `C=C1C(=O)O[C@H]2[C@H]1CC/C(COC(=O)NCc1ccc(OC)c(OC)c1)=C\CC[C@@]1(C)O[C@@H]21` it is 93.9%. For `N#CN1CC[C@H](C(=O)Nc2cc3cc(C(N)=O)ccc3cn2)C1`, the growth is 1.36% (active). In the case of `O=C1c2c(O)cc(O)cc2-c2c(-c3ccc(O)cc3)oc3cc(O)cc1c23` it was 90.4%; in that of `O=C1/C(=C/c2ccccc2O)N=C2SCCCN12`, 99.6%; in that of `COc1ccc(CN2c3ccccc3Sc3ccccc32)c(C(F)(F)F)c1`, 22.7%. The figure for `COc1ccc(-c2nc(SCC(=O)Nc3ccc(C(=O)/C=C/c4ccc(Cl)cc4)cc3)[nH]c(=O)c2C#N)cc1` is 102%; for `COc1ccc2c(c1)CC/C(=C\c1cncc(Br)c1)C2=O` it is 83.1%; for `COc1ccc2c(c1)C(=O)/C(=C/c1ccccn1)CC2` it is 88.6%. In the case of `Cc1nc(Nc2ccc(F)c(Cl)c2)sc1C(=O)O`, the growth was 13.4%. In the case of `CCOC(=O)c1sc(Nc2ccc(Cl)cc2)nc1C` it was 17.5%. Turning to `CC(=O)O[C@H]1C(=O)[C@@]2(C)[C@H]([C@H](OC(=O)c3ccccc3)[C@]3(O)C[C@H](OC(=O)[C@H](OC(=O)CCC(=O)OC4CCC(S/N=C(N)/N=C(\N)N(C)C)CC4)[C@@H](NC(=O)c4ccccc4)c4ccccc4)C(C)=C1C3(C)C)[C@]1(OC(C)=O)CO[C@@H]1C[C@@H]2O` (stereo not given in full), the growth was 44.5%. As for `CC(=O)OC[C@H]1O[C@H](OC(C)=O)[C@H](NC(=O)/C=C/CCl)[C@@H](OC(C)=O)[C@@H]1OC(C)=O`, the growth is 90.7%. Consider `COc1cc(-c2nc(C(=O)NCC(=O)NO)nn2-c2ccc(Cl)cc2)cc(OC)c1OC`, for which the growth was 106%.

For `C=C1C(=O)O[C@H]2[C@H]1CC/C(COC(=O)NCCc1ccc(OC)c(OC)c1)=C\CC[C@@]1(C)O[C@@H]21`, the growth was 103%. In the case of `CC/C=C\C[C@H](O)C/C=C1/C(=O)C=C[C@@]1(C)C/C=C\CCCC(=O)OC` it was 94.8%; in that of `Cc1ccc2oc(=O)cc(C3c4ccc([nH]4)C(c4cc(=O)oc5ccc(C)cc45)c4ccc([nH]4)C(c4cc(=O)oc5ccc(C)cc45)c4ccc([nH]4)C(c4cc(=O)oc5ccc(C)cc45)c4ccc3[nH]4)c2c1` (stereo not given), -25% (active); in that of `COc1cccc2c1C(=O)c1c(O)c3c(c(O)c1C2=O)C[C@](O)(C(=O)CO)C[C@H]3O[C@@H]1C[C@@H](NC(=O)CCCCCN(C)C2(c3ccc(F)cc3)CC3CCC2C3)[C@H](O)[C@@H](C)O1` (stereo not given in full), 80.2%. In the case of `NC(=NCCCC1(c2ccccc2)CCCC1)Nc1ccc(Cl)cc1` it was 67.1%. Take `CCC#CC[C@H](O)C/C=C1/C(=O)C=C[C@@H]1C/C=C\CCCC(=O)OC`: the growth was 14.4%.

Turning to `O=c1oc2c(C(F)(F)F)cccc2cc1-c1csc(Nc2ccc(OCCF)cc2)n1`, the growth is 17.5%. In the case of `CNC(=O)c1cc(Oc2ccc(NC(=O)Nc3ccc(Cl)c(SC)c3)c(F)c2)ccn1` it was 47.8%. `c1ccc2[nH]c(-c3ccc(Nc4nc(N5CCCC5)nc5[nH]ncc45)cc3)nc2c1`: the growth is 1.12% (active).

As for `CC/C=C\C/C=C\C[C@H]1C/C=C2/C(=O)C=C[C@@H]2C/C=C\CCC(=O)O1`, the growth is 17.9%. `CCOc1ccc(-n2nc(C(=O)Nc3cc(OC)c(OC)c(OC)c3)nc2-c2cc(OC)c(OC)c(OC)c2)cc1`: the growth is 85.8%. On to `CC/C=C\C[C@H]1C/C=C2/C(=O)C=C[C@H]2C/C=C\CCCC(=O)O1`, for which the growth was 22.4%.
